Screening data as filed in PubChem.
Sampled rows, rich in hits. Any-hit rate of the full collection: about 5.1%.
HEK293 cAMP ctrl – parental HEK293 cAMP activation (counter-screen); 73,000 tested, 2.5% active; parental HEK293 CNG cAMP sensor, membrane potential fluorescence; Potency, µM (top dose mostly 57.1 µM), without a hit: top-dose activation, most hits filed as activators; also: % of control where 0% means no effect; nearly all actives have a fitted effect of over 55% in size
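Counterscreen for endogenous-receptor signalling: CNG-channel HEK 293 cells report cAMP rise by membrane depolarization. After 60 min dye equilibration with 100 uM RO 20-1724, compounds incubated 30 min before bottom-read fluorescence at 590 nm.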
Tau filament bind – tau filament binding. recombinant tau filaments, thioflavin S fluorescence, 15 h; filaments grown with octadecylsulfate alongside compound. Potency, µM (highest dose often 57.1 µM), for the others: at the highest dose activity change, negative = inhibition. 71,000 tested, 2% active;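 also: % is scaled to controls: 0 for no effect and ±100 for the full control effect; actives lower thioflavin S fluorescence by blocking filaments or displacing dye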
Target sequence (P10636 whole entry, looked up): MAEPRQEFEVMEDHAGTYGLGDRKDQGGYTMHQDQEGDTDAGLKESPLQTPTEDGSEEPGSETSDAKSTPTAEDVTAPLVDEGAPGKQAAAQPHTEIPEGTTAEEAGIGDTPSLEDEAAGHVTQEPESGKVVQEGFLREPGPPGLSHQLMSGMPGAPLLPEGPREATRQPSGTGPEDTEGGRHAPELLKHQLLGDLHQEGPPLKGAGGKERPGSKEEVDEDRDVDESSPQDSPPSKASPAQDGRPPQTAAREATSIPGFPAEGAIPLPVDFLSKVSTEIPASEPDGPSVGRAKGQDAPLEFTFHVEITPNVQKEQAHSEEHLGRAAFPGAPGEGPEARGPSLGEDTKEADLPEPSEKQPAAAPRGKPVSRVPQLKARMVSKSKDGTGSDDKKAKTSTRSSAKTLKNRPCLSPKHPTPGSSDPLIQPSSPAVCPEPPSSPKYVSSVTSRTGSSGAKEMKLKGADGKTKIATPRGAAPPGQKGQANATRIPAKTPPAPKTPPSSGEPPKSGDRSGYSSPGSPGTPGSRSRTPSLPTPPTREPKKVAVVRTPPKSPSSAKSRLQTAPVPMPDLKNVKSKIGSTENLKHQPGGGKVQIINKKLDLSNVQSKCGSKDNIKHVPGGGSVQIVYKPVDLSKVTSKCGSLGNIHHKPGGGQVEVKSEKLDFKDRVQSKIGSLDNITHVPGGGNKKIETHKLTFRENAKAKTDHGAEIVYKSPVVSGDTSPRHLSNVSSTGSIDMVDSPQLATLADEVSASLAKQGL
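Recombinant tau protein (human, 1 uM final) plus 30 uM ODS in HEPES pH 7.4 with NaCl, DTT and thioflavine S. Compound present from the start; fluorescence at 510 nm after 15 h, 37 C.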
Pol III holo inh – blocks replication by bacterial DNA polymerase III holoenzyme. reconstituted DNA polymerase III holoenzyme replication, biochemical. Potency, µM (series often up to 57.1 µM), for inactives: at the top dose activity change, negative = inhibition. 71,000 tested, 0.25% active; also: % is scaled to controls: 0 for no effect and ±100 for the full control effect
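Reconstituted *E. coli* holoenzyme (0.35 nM Pol III, 1 nM beta, 154 nM SSB, 2 nM primase) was preincubated with compound for 15 min at RT. Synthesis on 1.4 nM ssM13Gori ran 35 min, then was stopped with PicoGreen/EDTA and read as dsDNA fluorescence.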
TSHR agonist – activates the human thyroid stimulating hormone receptor; HEK293-CNG-TSHR cells (CNG channel as cAMP sensor), membrane potential dye, cAMP; Potency, µM (doses to about 57.1 µM), for inactives: top-dose activation, usual class: activators; P16473; 73,000 tested, 0.48% active; active = well fitted activation curve with a large enough effect in the main read-out, with a control signal flat, not every such curve was filed as active; inconclusive = small, poorly fitted or top-dose-only effect, or a change in a side signal; inactive = no such curve, though single readings can be large or run the other way; % of control where 0% means no effect;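 also: the control signal comes from parental cells without the receptor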
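cAMP rise detected as CNG-channel membrane depolarization by fluorescent dye (emission 590 nm), 30 min after compound, following 60 min dye loading containing 100 uM RO 20-1724 at room temperature. Cells: TSHR/CNG HEK 293, with parental CNG HEK 293 as control.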
Hsp90 Hop PPI – changes Hsp90-Hop TPR2A binding signal, up or down. AlphaScreen TPR2A-His6 binding biotin-Hsp90 C-terminal peptide. Potency, µM (series often up to 57 µM), for the others: top-dose activity change, negative = inhibition. 71,000 tested, 0.44% active. AID 595; active = well fitted curve in either direction with a large enough effect; inconclusive = small, poorly fitted or top-dose-only effect, or another doubt; also: % is scaled to controls: 0 for no effect and ±100 for the full control effect
* hit, by the source's call; ? = inconclusive; / = no result given; [ ] = dose if it differs, or a comment. Unless noted, calls follow the shape of the dose curve; as a rule, active = well fitted curve in the direction sought with a large enough effect; inconclusive = small, poorly fitted or top-dose-only effect, or another doubt; inactive = no such curve, though single readings can be large; an effect the other way counts as inactive or inconclusive. Potency is read from the fitted curve at half-maximal effect.

SMILES	HEK293 cAMP ctrl	Tau filament bind	Pol III holo inh	TSHR agonist	Hsp90 Hop PPI
Oc1ccccc1C(=S)N1CCCCCC1	-6.3%	25.1µM*	-5.0%	-4.2%	-9.5%
O=C(O)CCc1c2ccc(=O)c(O)c-2oc2c(O)c(O)ccc12	1.9%[11.4 µM]	3.16µM*	0.0794µM*	-3.7%[11.4 µM]	?
CC1=C(C(=O)OCc2ccccc2)C(c2ccc(C(C)(C)C)cc2)NC(=O)N1CCCCCC(=O)O (stereo not drawn)	20µM*	-22.0%	0.6%	?	-4.9%
COC(=O)[C@@]1(Cc2ccc(F)cc2)[C@H]2c3cc(C(=O)N(C)C)n(Cc4ccc(C(F)(F)F)nc4)c3C[C@H]2CN1C(=O)c1ccccc1	?	5.7%	-8.5%	?	-8.7%
O=C(Oc1c(CN2CCOCC2)cc(Cl)c2cccnc12)c1ccc(F)cc1	23.9%	-1.4%	-3.7%	/	12.6µM*
C=C(C)COc1ccc(-c2[nH]ncc2Oc2cccc(OC)c2)c(O)c1	-2.2%	44.2%	-6.6%	/	7.7%
COC(=O)[C@@H]1C[C@H]1[C@@H](NC(=O)c1ccccc1)c1ccccc1	25.1µM*	-5.8%	3.6%	?	-7.7%
C=C(C)COc1ccc(-c2nc(N)ncc2-c2ccc(OC)cc2)c(O)c1	?	12.6µM*	-7.6%	?	-25.0%
CC(=O)CSc1ncnc2c1oc1ccccc12	1.9%	6.3%	-0.6%	1.2%	-2.5%
Cc1cc2c(=O)n(Cc3ccco3)c(SCC(=O)N3CCCc4ccccc43)nc2s1	31.6µM*	117.3%	-0.5%	?	-18.5%
CCc1ccc2oc(-c3cc(N)ccc3O)nc2c1	-11.3%	25.1µM*	-5.6%	-22.0%	-8.6%
O=C(O)/C=C/C(=O)O	-9.6%	103.6%	1.3%	?	-3.6%
COc1cccc2c1NC(C(=O)O)C1CC=CC21 (stereo not drawn)	-5.5%	-21.8%	25.1µM*	-4.2%	-20.8%
O=C(Nc1ccccc1C(F)(F)F)c1cccnc1	0.0%	1.7%	0.9%	-0.8%	-2.3%
CCN(CCCNC(=O)CCc1nc(-c2ccc(OC)cc2)no1)c1cccc(C)c1	18.4%	?	-1.0%	12.6µM*	-11.5%
COC(=O)[C@@]1(Cc2ccc(OC)cc2)[C@H]2c3cc(C(=O)N(C)C)n(Cc4ccc(OC)c(OC)c4)c3C[C@H]2CN1C(=O)c1ccccc1	15.8µM*	25.7%	-4.0%	?	-15.0%
CN1CCN(c2nc(-c3ccoc3)nc3ccccc23)CC1	15.1%	-9.9%	-7.8%	5.01µM*	-7.2%
CCn1c(SCc2nc(-c3ccccc3)no2)nc2ccccc21	25.9%	4.1%	-6.2%	31.6µM*	?
Cc1cc2nc(C3CCN(CC4COc5ccccc5O4)CC3)[nH]c2cc1C (stereo not drawn)	?	78.7%	-10.8%	?	-1.6%
CO[C@@H]1COC(=O)C/C=C\[C@@H](C)[C@H](OC)COC(=O)[C@H](COCc2ccccc2)NC(=O)C/C=C\[C@H]1C	0.7%[11.4 µM]	/	/	1.6%[11.4 µM]	/
COC(=O)[C@@]1(Cc2ccccc2)[C@H]2c3cc(C(=O)N(C)C)n(Cc4ccc(OC)c(OC)c4)c3C[C@H]2CN1C(=O)c1ccccc1	?	27.6%	6.9%	?	-11.0%
O=c1[nH]c2ccc(Cl)cc2c(-c2ccccc2)c1CN1CCOCC1	2.4%	12.6µM*	-27.7%	-6.3%	-2.1%
Cc1cc(N2CCOCC2)nc(SCC(=O)c2ccccc2)n1	16.0%	2.0%	-2.9%	0.4%	-1.3%
CC(=O)c1c(C)n(-c2ccccc2)c2ccc(OCC(O)CN3CCOCC3)cc12 (stereo not drawn)	12.6µM*	37.9%	-0.7%	?	-7.1%
COC(=O)[C@H](Cc1ccccc1)NC(=O)C/C=C\[C@@H](C)[C@@H](CO)OC	2.5%[11.4 µM]	/	/	-2.6%[11.4 µM]	/
SMILES	HEK293 cAMP ctrl	Tau filament bind	Pol III holo inh	TSHR agonist	Hsp90 Hop PPI
CCOCCOC(=O)C1=C(C)Nc2ccc(C)cc2S1	-6.1%[2.29 µM]	12.6µM*	0.5%	-15.7%	-23.3%
Cc1nc2cncnc2n(-c2ccccc2)c1=O	27.3%	-5.3%	-1.1%	-2.0%	-6.8%
O=C(O)[C@@H]1Cc2c([nH]c3ccccc23)[C@@H](CCCCO)N1	-1.5%[11.4 µM]	43.9%[11.4 µM]	-7.6%[11.4 µM]	-1.8%[11.4 µM]	-4.4%[11 µM]
CC(C)OCCCNC(=O)c1c(N)n(/N=C/c2ccccn2)c2nc3ccccc3nc12	10µM*	-2.2%	-3.0%	?	-3.1%
CCCOc1ccc(Cn2c(=O)oc3ccc(C)cc32)cc1OC	?	53.2%	0.2%	?	8.8%
S=C1N[C@H](c2ccccc2)N[C@H](c2ccccc2)S1	-54.4%[11.4 µM]	5.8%[11.4 µM]	-3.3%[11.4 µM]	?	-4.7%[11 µM]
COC(=O)[C@@]1(Cc2ccccc2)[C@H]2c3cc(C(=O)N(C)C)n(Cc4ccc(O)c(OC)c4)c3C[C@H]2CN1C(=O)c1ccccc1	25.1µM*	22.5%	11.4%	?	-8.2%
O=c1[nH]c2ccc(Cl)cc2c(-c2ccccc2)c1N1CCOCC1	1.5%	138.6%	9.3%	-2.2%	0.5%
FC(F)(F)c1cc(-c2ccco2)nc(-n2nnc3ccccc32)n1	25.1µM*	-27.9%	-0.9%	?	2.0%
CCC(C)N(C(=O)Cn1nnc2ccccc21)C(C(=O)NCc1ccco1)c1cccc(OC)c1 (stereo not drawn)	15.8µM*	-5.4%	-3.2%	?	-0.6%
O=C(Nc1ccc(N2CCCC2)c(Cl)c1)c1ccco1	-5.9%[11.4 µM]	3.98µM*	-8.0%[11.4 µM]	-8.7%[11.4 µM]	-21.9%[11 µM]
CC(C)(CCC(C)(C)c1ccccc1)c1ccccc1	0.6%[11.4 µM]	2.7%[11.4 µM]	-8.2%[11.4 µM]	-0.1%[11.4 µM]	-5.0%[11 µM]
Nc1ccccc1SCC(=O)N1CCc2ccccc21	-4.5%	-1.4%	-1.9%	1.2%	-0.8%
CCCN=C(N)NCCC[C@H](N)C(=O)O	18.0%	?	-7.2%	-0.8%	-2.9%
Cc1ccc(CCNC(=O)c2coc3nc4ccccc4nc23)cc1	20µM*	6.9%	5.5%	?	1.2%
O=C(O)Cc1cc(Cl)ccc1O	2.8%[11.4 µM]	-0.2%[11.4 µM]	-15.8%[11.4 µM]	1.1%[11.4 µM]	-1.0%[11 µM]
CCOc1cc(N2CCOCC2)c(OCC)cc1NC(=O)c1nc2nc(C)cc(C)n2n1	-13.7%	25.1µM*	-3.0%	-7.6%	-3.7%
Cc1cccc(Nc2nn3c(=O)c4ccccc4nc3s2)c1	6.2%	27.5%	3.16µM*	4.4%	5.9%
CC1=C(C(=O)OCC2CCCO2)C(c2ccncc2)C2=C(CC(C)(C)CC2=O)N1 (stereo not drawn)	3.98µM*	0.1%	-6.2%	?	-3.3%
COc1ccc(CN(CCN(C)C)Cc2ccccc2)c(OC)c1	12.6µM*	-9.8%	-5.9%	?	-4.8%
Cc1cnc(CNc2ncncc2-c2cccc(NS(C)(=O)=O)c2)cn1	10.8%	-11.3%	-4.5%	16.8%	-4.1%
Cc1ccc2c(c1)c1c3n2CCN[C@H]3CCC1	1.1%	?	-3.1%	1.0%	-8.5%
Cc1cccc(NC(=O)CC2SC(=NC3CCCCC3)NC2=O)c1 (stereo not drawn)	-3.2%	6.2%	-0.3%	0.0%	4.8%
COC(=O)[C@@]1(Cc2ccc(OC)cc2)[C@H]2c3cc(C(=O)N(C)C)n(Cc4ccc(O)c(OC)c4)c3C[C@H]2CN1C(=O)c1ccccc1	?	6.9%	-5.8%	?	-12.6%
COC(=O)[C@@]1(Cc2ccccc2)[C@H]2c3cc(C(=O)N4CCCC4)n(Cc4ccsc4Br)c3C[C@H]2CN1C(=O)c1ccccc1	?	19.7%	7.3%	?	-11.8%
NCCCCCc1nnc(SCC(=O)Nc2cccc(Cl)c2)o1	3.6%	5.7%	-0.6%	15.8µM*	-1.6%
